High-throughput results deposited in PubChem by The Scripps Research Institute Molecular Screening Center.
TEAD-YAP block = TEAD-YAP interaction inhibition; HEK-TIYL cells, TEAD-Gal4/YAP UAS-luciferase luminescence; inhibition, % at 9.12 µM; hit rate 1.4% among 640,000; AID 1259422; in the data active means inhibition above about 32%;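 further: 0% = median of test compound wells and 100% = reference inhibitor wells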
MITF inh = human MITF inhibition, primary screen | AlphaScreen MITF homodimerization, bead proximity signal | AID 1259374 | hit rate 0.91% among 650,000 | inhibition, % at 2.6 µM | O75030; in the data active means inhibition above about 50%;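 further: 0% = vehicle wells with protein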
GPR151 activ = activates the human receptor GPR151. PathHunter beta-arrestin GPR151 cells, luminescence. activation, % at 11.2 µM. hit rate 1% among 650,000; in the data active means activation above about 4.9%;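 further: 0% = median of compound wells and 100% = cells with positive control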
FBW7 act = activators of human E3 ligase FBW7 | AlphaScreen FBW7–phospho-cyclin E peptide binding, activator screen | normalized activity (activation), % at 26.1 µM | hit rate 0.13% among 650,000 | AID 1259310; in the data active means normalized activity above about 1.9%;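 further: purified mutant Fbw7 with reduced substrate affinity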
Target sequence (Q969H0 whole entry, looked up): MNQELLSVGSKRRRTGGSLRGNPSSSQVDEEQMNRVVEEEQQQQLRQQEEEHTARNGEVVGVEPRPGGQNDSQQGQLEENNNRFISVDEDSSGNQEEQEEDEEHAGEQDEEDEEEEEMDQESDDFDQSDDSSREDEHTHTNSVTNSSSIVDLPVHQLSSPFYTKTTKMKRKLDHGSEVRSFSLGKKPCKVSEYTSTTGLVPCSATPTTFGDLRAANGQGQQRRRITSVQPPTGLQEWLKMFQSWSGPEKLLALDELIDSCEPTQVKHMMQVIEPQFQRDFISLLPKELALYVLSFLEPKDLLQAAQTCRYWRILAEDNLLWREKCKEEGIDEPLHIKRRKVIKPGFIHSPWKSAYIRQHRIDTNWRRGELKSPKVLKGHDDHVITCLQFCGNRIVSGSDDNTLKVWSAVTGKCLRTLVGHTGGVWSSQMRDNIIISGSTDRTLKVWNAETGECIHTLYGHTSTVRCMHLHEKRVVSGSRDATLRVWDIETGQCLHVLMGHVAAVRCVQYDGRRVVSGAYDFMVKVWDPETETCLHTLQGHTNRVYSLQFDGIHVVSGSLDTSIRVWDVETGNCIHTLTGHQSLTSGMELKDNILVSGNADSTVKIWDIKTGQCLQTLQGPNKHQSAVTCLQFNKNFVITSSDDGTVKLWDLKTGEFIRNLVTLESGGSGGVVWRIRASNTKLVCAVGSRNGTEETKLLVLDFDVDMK
* hit, by the source's call. An excerpt weighted towards active compounds, which were near 3.4% of everything screened.

SMILES | TEAD-YAP block | MITF inh | GPR151 activ | FBW7 act
COc1ccccc1N1CCN(C2CCCN(C(=O)c3c(C)noc3C)C2)CC1 (stereo not drawn) | 4.4 | 1.2 | -0.2 | -0.1
CCc1c(C)sc2ncn(C3CCN(C(=O)Cc4ccsc4)CC3)c(=O)c12 | 45.3* | -7.8 | 2.4 | -0.3
CC(C)(C)c1ccc(C(=O)Nc2nnc(CCc3ccccc3)s2)cc1 | -6.6 | 7.9 | -0.3 | 0.1
Cc1cc(OC(=O)C(C)C)cc2c1C(=O)/C(=C/c1cccnc1)O2 | 62.8* | -3.7 | -8.2 | 0.0
COc1ccc(CCNc2nc(-c3ccc(C(=O)NC4CC4)cc3)nc3c2ncn3C2CCCCC2)cc1 | 51.2* | 6.9 | 1.4 | 0.1
CCc1ccc(N2C(=O)NC(=O)/C(=C\c3ccc(I)o3)C2=O)cc1 | -0.7 | 13.8 | 0.6 | 0.5
COc1cc(Nc2ncc(C)c(Nc3ccccc3)n2)cc(OC)c1OC | 34.0* | -3.4 | 3.7 | -0.1
Fc1ccc(-c2cn3c4c(sc3n2)CCCC4)cc1 | 51.5* | -9.9 | -10.0 | 0.2
O=C(Cc1ccc(F)cc1)N/N=C/c1c(O)n(-c2ccccc2Cl)c(=O)c2ccccc12 | 59.7* | 19.1 | -1.9 | -0.6
CC1CCN(C(=O)CCl)c2ccccc2S1 (stereo not drawn) | 66.7* | 14.6 | -0.4 | 0.1
Cc1ccccc1CN(C)S(=O)(=O)c1ccc2ccccc2c1 | 7.4 | -0.7 | -1.1 | 0.1
COCCNC(=O)c1ccc2c(c1)N=C(C)c1cc(Cl)ccc1S2 | 57.4* | 5.5 | 2.4 | 0.0
Cc1ccc(-c2nc3ccccc3s2)cc1N | 54.0* | 1.5 | -10.0 | -0.2
O=C1CCCC2=C1C(c1ccc(O)cc1)C1=C(CCCC1=O)N2 | -2.2 | -0.1 | 2.5 | 0.0
CN(CC(=O)N1CCc2ccccc21)S(=O)(=O)c1cccc2cnccc12 | 33.7* | 16.2 | -0.4 | -0.1
CCn1nc(C)c(NC(=S)Nc2ccc([N+](=O)[O-])cc2OC)c1C | -5.1 | -5.3 | -0.1 | -0.2
C=CC[n+]1c(Nc2ccc(NC(C)=O)cc2)sc(C)c1-c1ccccc1 | 32.6* | 13.5 | 0.3 | -0.2
COc1cc(Nc2ccc(-n3cc(CC(=O)NCc4ccccc4)c4ccccc43)nn2)cc(OC)c1OC | 6.6 | 15.7 | 1.4 | 0.2
CCOc1ccc(C(=O)/C=C/c2cc(OC)c(OC)c(OC)c2)cc1 | 39.7* | 10.0 | 2.4 | -0.1
CS(=O)(=O)N(CC(=O)NCc1ccco1)c1ccc(F)c(Cl)c1 | 12.0 | 17.6 | 2.8 | 0.0
CCOCCOC(=O)c1[nH]c2c(c1C)C(=O)CC(c1cc(OC)c(OC)c(OC)c1)C2 (stereo not drawn) | 42.2* | -3.4 | 1.9 | -0.3
COc1ccccc1NC(=O)CCN1CC(C)CC(C)C1 (stereo not drawn) | 4.8 | -8.6 | 0.4 | 0.6
CC1=Nc2ccc(C)cc2N(C)C(=O)C1 | 13.7 | 11.1 | -0.4 | 0.3
OCCNc1nc(Nc2ccc(-n3ccnc3)cc2)nc2c1ncn2-c1ccccc1 | 42.5* | 7.7 | 0.3 | 0.4
Cc1ccccc1S(=O)(=O)Nc1cc(Br)cc2cccnc12 | 35.8* | 18.0 | 0.5 | -0.1
SMILES | TEAD-YAP block | MITF inh | GPR151 activ | FBW7 act
O=C(Nc1cc(=O)[nH]c(=O)[nH]1)c1cc([N+](=O)[O-])ccc1Cl | -11.5 | 24.6 | 0.9 | 0.1
C=CCN1C2=NCCCN2c2ccccc21 | 5.8 | 1.4 | -0.7 | -0.1
CCCCOC(=O)CSc1nnc(-c2ccc(N(C)C)cc2)o1 | 41.5* | -10.7 | 1.5 | -0.1
O=[N+]([O-])c1ccc(S(=O)(=O)Nc2ccc(Nc3ccccc3)cc2)cc1 | 16.1 | -0.6 | -0.1 | 0.0
Cc1ccc(NC(=O)c2cnc(SCC(=O)N3CCCC3)n(C)c2=O)cc1 | -9.4 | 13.7 | -4.1 | 0.1
O=C(Nc1ccc(Oc2ccccc2)cc1)c1cccc(S(=O)(=O)N2CCOCC2)c1 | 33.7* | 2.8 | 0.7 | -0.1
Oc1c(-c2cc(-c3ccccc3)c3cc(Cl)ccc3n2)ccc2ccccc12 | -1.6 | 4.3 | -1.0 | -0.1
O=C(c1cccc(Br)c1)c1cn[nH]c1-c1ccccc1O | 45.7* | 5.2 | 1.2 | 0.2
COc1cc(/C=C/[N+](=O)[O-])ccc1OCc1cccc(C(=O)O)c1 | 77.2* | 56.3* | 1.7 | -0.5
COc1cc(/C=C2/C(=N)N3N=C(Cc4ccccc4)SC3=NC2=O)ccc1OCCOc1ccccc1Cl | -0.5 | 10.8 | -0.8 | 0.0
Clc1nc(NC2CCCC2)c2ccccc2n1 | 60.0* | 14.8 | -0.5 | 0.3
COc1cc(OC)cc(-n2nc(C(=O)NCCc3ccc(OC)c(OC)c3)c3ccccc3c2=O)c1 | 3.1 | 4.8 | -0.2 | 0.1
COc1ccc(OC)c(NC(=O)c2c(NCc3ccc(C)o3)sc3c2CCCC3)c1 | 3.9 | 3.5 | 2.7 | -0.2
Cc1cccc(Cn2c(NCCO)nc3c2c(=O)n(C)c(=O)n3C)c1 | 42.3* | 7.4 | -0.5 | -0.1
COCCCNC(=O)CN(Cc1ccccc1F)S(=O)(=O)c1ccc(Cl)cc1 | 1.0 | -12.6 | 2.0 | -0.1
COc1ccc(O)c(/C=N/NC(=O)c2cccc(Br)c2)c1 | 57.9* | 14.7 | -0.5 | -0.1
Cc1cc(Br)ccc1OCC(=O)Nc1ccc(Cl)cn1 | -24.6 | 17.2 | 0.1 | 0.2
O=C(OCc1cc(=O)n2c(n1)sc1ccccc12)c1ccc([N+](=O)[O-])o1 | 2.4 | 17.6 | -0.7 | 0.1
Nc1nnc(SCC(=O)Nc2nc(-c3ccc(Br)cc3)cs2)s1 | 11.6 | -2.5 | 1.3 | 0.5
COc1cc(N2C(=O)CCC2=O)ccc1NC(=O)Cc1ccccc1 | 2.5 | 0.0 | -2.1 | 0.0
COc1ccccc1OCC(=O)NC1CCCCCC1 | -52.9 | -21.2 | -0.2 | 0.2
COc1cc(Nc2nc(Nc3ccc4ncccc4c3)nc3c2ncn3-c2ccsc2)cc(OC)c1OC | 32.4* | 8.1 | -1.4 | 0.1
COc1cc(Nc2cc(Nc3nccc4ccccc34)ncn2)cc(OC)c1OC | 48.8* | -13.7 | -1.1 | 1.6
OCCNc1nc(Nc2ccccc2)nc2c1ncn2-c1ccccc1 | 49.7* | 7.0 | -0.8 | -0.1
Cc1cc(C)n(-c2ccc(N3CCN(C(=O)Nc4ccc(F)cc4)CC3)nn2)n1 | -2.3 | 1.6 | 0.6 | 0.1
SMILES | TEAD-YAP block | MITF inh | GPR151 activ | FBW7 act
COc1ccc(OC)c(C2/C(=C(\O)c3ccc(C)cc3)C(=O)C(=O)N2CCC(=O)O)c1 (stereo not drawn) | -2.8 | 6.5 | -1.0 | 0.0
CN(C)CCCN(C(=O)c1ccc(Br)s1)c1nc2c(F)cc(F)cc2s1 | -9.0 | -6.0 | 2.6 | 3.2*
O=C(N/N=C/c1ccc(O)c2ncccc12)c1cccc(Br)c1 | 37.9* | 103.3* | -0.3 | -0.3
Cc1oc(C)c2c(=O)cc(-c3ccc(O)c(O)c3)cc(O)c12 | 3.9 | 86.9* | 0.0 | -1.0
CNC(=O)c1ccccc1Nc1cc(Nc2ccc3[nH]cc(C(=O)C(=O)N(C)C)c3c2)ncc1C(F)(F)F | 50.6* | 19.3 | -0.9 | 0.2
CCN1CCN(S(=O)(=O)c2cc(C(=O)Nc3ccc(Oc4ccccc4)cc3)ccc2F)CC1 | 65.6* | 0.9 | 0.1 | -0.1
CSc1nncn1/N=C/c1cccc(C(F)(F)F)c1 | -5.7 | -6.1 | 1.6 | -0.1
O=C(N/N=C/c1c2ccccc2cc2ccccc12)C(=O)NC1CC1 | 56.9* | -4.2 | 1.0 | 1.3
CCc1ccc(NC(=O)Nc2nnc(N3CC(C)CC(C)C3)s2)cc1 (stereo not drawn) | 2.3 | 5.2 | -1.8 | -0.1
COc1ccc(N/C=C/C(=O)c2ccc(OC)c(OC)c2)cc1 | -5.7 | -8.5 | 1.5 | 0.0
